Screens: PubChem BioAssay, several laboratories
This is a sample that favours compounds with a hit; in the whole collection about 2.9% have one here.
ABCB6 inh 2: ABCB6 transporter inhibitors, primary screen, K562-ABCB6 cells, flow cytometry, MLPCN library | AID 602162, 2011 | actives 0.19% (n = 360,000) | K562-ABCB6 porphyrin accumulation, 1 h; active compounds read low | fluorescence ratio to DMSO, % at 10 µM;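 active = fluorescence ratio to DMSO below 75%, the collection mean minus 3 SD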;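 also: signal is porphyrin accumulated inside mitochondria; 100% equals median channel fluorescence of DMSO control wells; lower ratio means ABCB6 inhibition with less porphyrin fluorescence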
Target sequence (Q9NP58 whole entry, looked up): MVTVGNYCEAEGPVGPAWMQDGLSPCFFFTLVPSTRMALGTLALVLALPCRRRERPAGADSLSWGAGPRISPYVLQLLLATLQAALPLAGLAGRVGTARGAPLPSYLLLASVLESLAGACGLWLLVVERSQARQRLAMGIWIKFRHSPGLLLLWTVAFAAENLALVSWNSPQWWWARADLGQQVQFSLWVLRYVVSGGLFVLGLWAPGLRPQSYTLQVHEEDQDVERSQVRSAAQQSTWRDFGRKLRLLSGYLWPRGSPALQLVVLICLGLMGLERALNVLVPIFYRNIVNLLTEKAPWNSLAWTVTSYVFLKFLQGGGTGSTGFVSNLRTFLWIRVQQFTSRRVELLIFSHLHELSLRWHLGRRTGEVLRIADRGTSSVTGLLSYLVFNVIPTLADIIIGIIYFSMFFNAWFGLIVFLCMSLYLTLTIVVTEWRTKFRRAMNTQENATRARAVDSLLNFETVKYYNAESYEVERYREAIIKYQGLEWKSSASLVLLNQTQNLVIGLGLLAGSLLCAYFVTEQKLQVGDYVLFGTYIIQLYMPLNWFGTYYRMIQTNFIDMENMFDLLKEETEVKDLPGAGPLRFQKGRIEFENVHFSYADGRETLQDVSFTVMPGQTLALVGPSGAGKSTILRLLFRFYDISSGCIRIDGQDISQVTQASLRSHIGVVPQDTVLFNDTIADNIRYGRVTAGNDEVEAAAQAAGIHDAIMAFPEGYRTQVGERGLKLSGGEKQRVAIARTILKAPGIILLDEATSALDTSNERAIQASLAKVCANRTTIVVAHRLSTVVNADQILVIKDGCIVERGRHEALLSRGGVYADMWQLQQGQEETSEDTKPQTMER
MEKK3 PB1 HTS: modulators of MEKK3-MEK5 PB1 binding, primary screen, biochemical, wildtype MEKK3, multiplex bead flow cytometry, Alexa488-MEK5. bead-based flow cytometry, Alexa488-MEK5 binding to MEKK3; actives lie on both sides; 0 = blocked by unlabeled MEK5, 100 = vehicle. binding response (% of control), % at 10 µM. actives 1.4% (n = 290,000);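 active = binding response more than 3 SD above or below the average of its plate-row segment, actives on both sides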;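 also: Alexa488 bead fluorescence after subtracting the streptavidin-only scavenger bead signal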
CRFR2-BP antag: antagonists of CRF-BP/CRF-R2 complex, primary screen, cell-based, HEK293, calcium dye fluorescence, uHTS | CRF-induced calcium fluorescence | inhibition, % at 11.8 µM | actives 0.59% (n = 350,000) | AID 588475, 2011;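 active = inhibition of the ligand-induced calcium signal above about 50% at the single tested concentration, limit read from the data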
MEKK2 mut-MEK5: MEK5 binding signal on mutant MEKK2 PB1, primary screen, biochemical, multiplex bead flow cytometry, Alexa488-MEK5; actives 0.35% (n = 290,000); Alexa488-MEK5 binding to MEKK2 mutant; percent response, % at 10 µM; in the data active = percent response above about 24%, passing the limit was not always enough
CRFBP-R2 agonist: agonists of CRF-BP/CRF-R2 complex, primary screen, cell-based, HEK293, calcium dye fluorescence, uHTS; CRF-binding protein / CRF receptor 2 complex (human); calcium dye fluorescence (FLIPR); percent of saturating CRF peptide response; activation, % at 13.2 µM; actives 0.46% (n = 350,000); AID 588473, 2011;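 active = activation of at least 50%, plus an integration ratio under a set limit after plate pattern correction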;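 also: plate controls were neutral control wells without compound for no effect and CRF at EC100 for full effect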
MEKK2wt PB1 HTS: modulators of MEK5 binding to wildtype MEKK2, primary screen, biochemical, multiplex bead flow cytometry, Alexa488-MEK5 | Mitogen-activated protein kinase kinase kinase 2 (Homo sapiens), Q9Y2U5 | Alexa488-MEK5 binding to MEKK2 WT; actives lie on both sides | binding response (% of control), % at 10 µM | actives 1.1% (n = 290,000) | AID 1531, 2009; in the data active = binding response below about 67% or above about 130%
MEKK2wt confirm: modulators of MEK5 binding to wildtype MEKK2, confirmation, biochemical, single concentration, multiplex bead flow cytometry; binding response (% of control), % at 10 µM; AID 1892, 2009; Alexa488-MEK5 binding to MEKK2 WT; actives lie on both sides; actives 2.4% (n = 5,900); shares compounds with MEKK3 PB1 HTS; in the data active = binding response below about 16% or above about 210%; inactive = in between
MEKK2mut confirm: mutant MEKK2 PB1-MEK5 binding signal retest – biochemical, single concentration, multiplex bead flow cytometry, confirmation | shares compounds with MEKK3 PB1 HTS | Alexa488-MEK5 binding to MEKK2 mutant | percent response, % at 10 µM | actives 2% (n = 5,900); in the data active = percent response mostly above about 71%, no sharp cut-off; inactive = mostly below about 38%;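 also: higher means compound restores mutant binding toward wildtype level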
MEKK3-MEK5 inh: MEKK3 wild-type PB1 binding to MEK5, inhibitors, confirmation, biochemical, bead multiplex flow cytometry, single concentration, wildtype | shares compounds with MEKK3 PB1 HTS | Alexa488-MEK5 binding to MEKK3; active compounds read low | binding response (% of control), % at 10 µM | AID 1894, 2009 | actives 1.8% (n = 5,900);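 active = binding response below 72% of control, or above a set upper limit, though filed actives all read lower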;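 also: 100% = DMSO only wells and 0% = binding blocked by excess unlabeled MEK5; lower values mean stronger disruption of MEK5 binding to MEKK3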
The depositor's hits bear a star; i = inactive; / = no result given; [ ] = another dose, or the depositor's remark.

SMILES | ABCB6 inh 2 | MEKK3 PB1 HTS | CRFR2-BP antag | MEKK2 mut-MEK5 | CRFBP-R2 agonist | MEKK2wt PB1 HTS | MEKK2wt confirm | MEKK2mut confirm | MEKK3-MEK5 inh
COc1cc(OC)c(-c2sc(Nc3ccccc3)n[n+]2-c2ccc(F)cc2)cc1OC | 86.0 | 95.0 | -7.8 | -9.0 | 0.8 | 88.0 | / | / | /
CCOc1ccc(Oc2c(/C=N/NC(=O)C3CC3)c(C)nn2-c2ccccc2)cc1 | 93.0 | 131.0* | -2.8 | -2.0 | 0.6 | 102.0 | 83.0 | -20.0 | 84.0
Cc1c2cnn(CC(=O)NCCCN3CCCCC3)c(=O)c2c(C)n1Cc1ccccc1 | 101.0 | 101.0 | 22.1 | 22.0 | -1.0 | 137.0* | 128.0 | 20.0 | 98.0
Cc1cc(C(=O)COC(=O)C2=COCCO2)c(C)n1-c1cccc(F)c1 | 98.0 | / | 0.1 | / | -6.3 | / | / | / | /
CC(=O)c1c(N2CCN(CCO)CC2)nc(=S)n(-c2ccccc2)c1C | 99.0 | 104.0 | -13.4 | 1.0 | 1.6 | 103.0 | / | / | /
CCc1ccc(NC(=O)Cc2cn(C)c3ccccc23)cc1 | 101.0 | 104.0 | 22.4 | 0.0 | -1.4 | 106.0 | / | / | /
O=C(CN1N=C(c2ccccc2)CCC1=O)NCc1ccccc1 | 97.0 | 79.0 | 2.2 | -17.0 | 0.6 | 72.0 | / | / | /
CC(=Nc1ccccc1)C1=C(O)CCCC1=O | 105.0 | 136.0* | -21.7 | 1.0 | -1.5 | 105.0 | 97.0 | -1.0 | 93.0
COc1ccccc1N1CCN(c2ncnc3n[nH]c(Br)c23)CC1 | 100.0 | / | / | / | / | / | / | / | /
COc1cc2c(cc1OC)/C(=C/C(=O)N1CCOCC1)NC(C)(C)C2 | / | 103.0 | 18.2 | 8.0 | 0.5 | 105.0 | / | / | /
Cc1ccc(C2=NC(C(F)(F)F)(C(F)(F)F)c3c(n(-c4ccc(F)cc4)c(=O)[nH]c3=O)N2)cc1 | 102.0 | 97.0 | 23.7 | -2.0 | 5.8 | 99.0 | / | / | /
S=C(NCCC(c1ccccc1)c1ccccc1)Nc1cccc(Cl)c1 | 100.0 | 95.0 | -58.3 | 32.0* | 3.1 | 5.0* | 105.0 | -5.0 | 102.0
CC1(C(=O)NS(=O)(=O)C2CC2)CCN(C(=O)c2ccc3c(c2)OCO3)C1 (stereo not given) | 99.0 | / | / | / | / | / | / | / | /
COc1ccccc1Oc1ccc(N2CC(C(=O)OCC(=O)c3ccccc3)CC2=O)cc1 (stereo not given) | 101.0 | 6.0*[inhibitor] | -1.8 | -13.0 | 1.8 | 9.0*[inhibitor] | 101.0 | -1.0 | 101.0
O=C(/C=C/c1ccccc1)Nc1cc(S(=O)(=O)N2CCOCC2)ccc1N1CCOCC1 | 100.0 | / | 2.6 | / | -2.8 | / | / | / | /
CCn1c(SCC(=O)OC)nnc1-c1c[nH]c2ccccc12 | 93.0 | 129.0* | -11.7 | 22.0 | -1.6 | 116.0 | 100.0 | 3.0 | 100.0
Cc1cc(C)cc(N(C(=O)Cn2nnc(-c3ccccc3)n2)C(C(=O)NC2CCCCC2)c2ccccn2)c1 (stereo not given) | 97.0 | 93.0 | -22.9 | -7.0 | 1.5 | 87.0 | / | / | /
C[C@@H]1C[C@H]2[C@@H]3CCC4=CC(=O)C=C[C@]4(C)[C@@]3(F)[C@@H](O)C[C@]2(C)[C@H]1C(=O)CO | 82.0 | 122.0* | -10.8 | 8.0 | 1.4 | 99.0 | 102.0 | 3.0 | 107.0
Cc1ccc(S(=O)(=O)N2CCN(c3ccccc3)CC2)s1 | 95.0 | / | -0.1 | / | -0.4 | / | / | / | /
S=C(NC1CCCCC1)N1CCN(Cc2ccccc2Cl)CC1 | 91.0 | 103.0 | -13.1 | 6.0 | -0.1 | 103.0 | / | / | /
N#C/C(=C/c1ccc(N2CCCCC2)o1)C(=O)Nc1ccc2ccccc2c1 | i | 148.0* | -204.3 | 206.0* | 207.1* | 210.0* | 89.0 | -30.0 | 92.0
Cc1ccc(S(=O)(=O)Nc2cncnc2NS(=O)(=O)c2ccc(C)cc2)cc1 | 99.0 | / | -22.6 | / | -5.2 | / | / | / | /
O=C(CN(c1ccc(Cl)cc1)S(=O)(=O)c1ccccc1)N/N=C/c1ccco1 | 96.0 | 105.0 | -4.6 | 2.0 | -1.6 | 96.0 | / | / | /
S=C(NCCN(C1CCCCC1)C1CCCC1)Nc1cccc(Cl)c1 | 96.0 | 97.0 | -39.4 | 12.0 | 4.7 | 134.0* | 145.0 | 24.0 | 107.0
Cc1cc(Br)ccc1-n1[nH]c(C)c(C=Nc2cccc3nsnc23)c1=O | 126.0 | 86.0 | -19.6 | -17.0 | 1.6 | 41.0*[inhibitor] | 88.0 | -11.0 | 99.0
SMILES | ABCB6 inh 2 | MEKK3 PB1 HTS | CRFR2-BP antag | MEKK2 mut-MEK5 | CRFBP-R2 agonist | MEKK2wt PB1 HTS | MEKK2wt confirm | MEKK2mut confirm | MEKK3-MEK5 inh
C=C(C)Cn1c2ccc(NC(=S)NCc3ccccc3F)cc2c(=O)n1C | 93.0 | / | / | / | / | / | / | / | /
CC1=NN(c2ccccc2)C(=O)/C1=C/C=C/c1ccccc1 | 107.0 | 129.0* | -24.3 | -1.0 | -2.8 | 100.0 | 101.0 | 4.0 | 101.0
O=C(/C=C/c1c[nH]c2ccccc12)c1ccccc1 | 99.0 | 136.0* | 2.7 | 0.0 | 6.0 | 103.0 | 106.0 | 0.0 | 106.0
COc1ccc(C(=O)NCc2n[nH]c(=S)n2-c2ccccc2)cc1OC | 101.0 | -1.0*[inhibitor] | 5.3 | -40.0 | 4.4 | -5.0*[inhibitor] | 110.0 | 11.0 | 107.0
CNC[C@H](CC1CCCCC1)NC[C@H](Cc1ccccc1)NCCC12CC3CC(CC(C3)C1)C2 | 97.0 | 109.0 | -60.8 | 70.0* | 29.2 | 278.0* | 265.0* | 126.0* | 115.0
CCCOc1ccc(C2=NNC(c3cccs3)=Nc3ccc(OC)cc32)cc1 | 100.0 | 141.0* | 5.1 | 6.0 | -2.0 | 87.0 | 101.0 | 1.0 | 107.0
CCCN1CCN(CCCNC(=O)c2cc3c(s2)-c2ccccc2OC3)CC1 | 100.0 | 102.0 | -1.3 | 8.0 | 0.6 | 120.0 | / | / | /
O=C(OCC1COc2ccccc2O1)c1c(F)cccc1F (stereo not given) | 97.0 | 66.0*[inhibitor] | -18.9 | -20.0 | 0.1 | 76.0 | 105.0 | -4.0 | 103.0
